Compound activity from PubChem.
A selection: hits, their analogues and other compounds. The true share with any hit is near 11%.
BAZ2B inh – qHTS Assay for Inhibitors of BAZ2B; actives 4.4% (n = 360,000); Potency, µM (top dose mostly 114 µM), actives largely listed as inhibitors; AlphaScreen BAZ2B-H3K14Ac peptide displacement; also: nearly all actives have a fitted effect of over 60% in size
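BAZ2B (50 nM) with biotin-H3(5-23)K14Ac peptide (50 nM) in PBS pH 7.4, 0.01% Tween-20, preformed 30 min, then compound 30 min at room temperature; top concentration 110uM. AlphaScreen streptavidin donor/nickel chelate acceptor beads (10 ug/mL final), 20 min dark, signal read.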
G9a block – qHTS Assay for Inhibitors of Histone Lysine Methyltransferase G9a; Histone-lysine N-methyltransferase EHMT2 (Homo sapiens), Q96KQ7; G9a H3K9 monomethylation, AlphaScreen, 2 h; Potency, µM (highest dose often 102 µM), actives largely listed as inhibitors; actives 8.8% (n = 350,000); AID 504332, 2011; also: nearly all actives have a fitted effect of over 75% in size
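Using a bead-based AlphaScreen, monomethylated H3K9 product from 2 h room-temperature reactions (G9a 20 nM, peptide 500 nM, SAM 20 uM) was detected with 0.5 ug/mL rabbit anti-H3K9me1 antibody.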
L3MBTL1 inh – qHTS Assay for the Inhibitors of L3MBTL1; Potency, µM (highest dose often 57.1 µM), most hits filed as inhibitors; Lethal(3)malignant brain tumor-like protein 1 (Homo sapiens), Q9Y468; AlphaScreen L3MBTL1–H3K9me1 peptide binding; actives 0.66% (n = 230,000); also: nearly all actives have a fitted effect of over 60% in size
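Displacement of a biotinylated histone H3(1-15) peptide monomethylated at Lys9 (75 nM) from L3MBTL1 (50 nM) was measured by AlphaScreen after a 30 min room-temperature compound incubation; cefsulodin titration served as intraplate control.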
HP1b binding inh – HTS for Inhibitors of HP1-beta Chromodomain Interactions with Methylated Histone Tails; Chromobox protein homolog 1 (Homo sapiens), P83916; AlphaScreen HP1-beta / biotin-H3K9me3 peptide binding; Potency, µM (doses to about 114 µM), most hits filed as inhibitors; actives 0.56% (n = 390,000); also: nearly all actives have a fitted effect of over 70% in size
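Compound inhibition of the preformed complex between 50 nM HP1-beta and 50 nM biotinylated H3K9me3 peptide was read by AlphaScreen. Buffer was PBS pH 7.4 with 0.01% Tween-20. Incubations ran 30 min at room temperature, with 10 ug/mL donor/acceptor beads.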
JMJD2A Tudor inh – qHTS Assay for Inhibitors of JMJD2A-Tudor Domain; Lysine-specific demethylase 4A (Homo sapiens), O75164; AlphaScreen JMJD2A-Tudor / H3K4me3 peptide binding; Potency, µM (top dose mostly 114 µM), most hits filed as inhibitors; actives 4.4% (n = 390,000); AID 504339, 2011; also: nearly all actives have a fitted effect of over 50% in size
Target sequence (O75164 whole entry, looked up, the tested form may be a part): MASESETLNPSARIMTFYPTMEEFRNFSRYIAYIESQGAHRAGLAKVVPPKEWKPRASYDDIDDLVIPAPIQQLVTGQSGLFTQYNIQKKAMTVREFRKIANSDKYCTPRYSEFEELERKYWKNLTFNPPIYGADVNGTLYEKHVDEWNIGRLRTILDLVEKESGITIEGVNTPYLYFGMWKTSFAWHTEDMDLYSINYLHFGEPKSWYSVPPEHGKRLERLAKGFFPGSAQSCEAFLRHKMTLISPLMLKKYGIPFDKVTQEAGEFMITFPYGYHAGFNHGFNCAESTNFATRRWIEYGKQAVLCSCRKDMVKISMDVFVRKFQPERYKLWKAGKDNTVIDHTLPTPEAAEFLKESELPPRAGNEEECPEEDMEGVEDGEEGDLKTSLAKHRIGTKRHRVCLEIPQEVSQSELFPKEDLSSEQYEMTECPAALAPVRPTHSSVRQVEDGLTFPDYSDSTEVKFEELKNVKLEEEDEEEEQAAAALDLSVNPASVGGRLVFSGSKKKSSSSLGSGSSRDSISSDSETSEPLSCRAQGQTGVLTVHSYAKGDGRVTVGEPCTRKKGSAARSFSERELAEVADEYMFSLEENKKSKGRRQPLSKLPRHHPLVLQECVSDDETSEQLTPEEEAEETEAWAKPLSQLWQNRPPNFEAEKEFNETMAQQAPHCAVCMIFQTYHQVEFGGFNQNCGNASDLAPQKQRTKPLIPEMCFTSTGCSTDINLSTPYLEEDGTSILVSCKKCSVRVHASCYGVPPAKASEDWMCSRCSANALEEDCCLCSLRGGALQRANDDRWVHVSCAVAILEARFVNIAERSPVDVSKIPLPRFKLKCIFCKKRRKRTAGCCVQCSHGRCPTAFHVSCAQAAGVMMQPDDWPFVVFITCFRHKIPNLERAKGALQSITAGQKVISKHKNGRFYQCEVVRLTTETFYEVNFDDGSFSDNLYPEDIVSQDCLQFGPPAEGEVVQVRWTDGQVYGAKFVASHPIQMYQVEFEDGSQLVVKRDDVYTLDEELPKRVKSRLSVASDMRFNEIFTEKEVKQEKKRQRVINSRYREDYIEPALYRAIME
Of the large screens only hits and unclear results are named; the others gave an inactive call. Calls follow the shape of the dose curve; as a rule, active = well fitted inhibition curve with a large enough effect; inconclusive = small, poorly fitted or top-dose-only effect; inactive = no such curve, though single readings can be large or run the other way.

Cc1cc(Nc2ccccc2C)n2nc(Cc3ccc(Cl)cc3)nc2n1	none (no result: L3MBTL1 inh)
Cc1ccccc1CSc1cn(CC(=O)N2CCCCCC2)c2ccccc12	none (no result: L3MBTL1 inh)
COc1ccc(NC(=S)Nc2ccccc2OC)c(OC)c1	HP1b binding inh inconclusive, JMJD2A Tudor inh inconclusive
COCCCN1C(=O)C(=O)/C(=C(/O)c2ccc(S(=O)(=O)N3CCCCC3)cc2)C1c1ccc(OC)cc1 (centres undefined)	none (no result: G9a block, L3MBTL1 inh)
COc1ccc(C2(CNC(=O)c3cccc([N+](=O)[O-])c3)CCOCC2)cc1OC	JMJD2A Tudor inh 56µM
Cc1nc(NS(=O)(=O)c2ccccc2C)c2c3c(sc2n1)CCC3	G9a block 44.7µM
CC(C)(C)c1cc(C(=O)Nc2cccnc2)cc(C(=O)Nc2cccnc2)c1	G9a block inconclusive (no result: L3MBTL1 inh)
CCN(CC(=O)Nc1cc(Cl)ccc1C)C(=O)CCS(=O)(=O)c1ccc(C)cc1	G9a block 50µM
N#Cc1c(NC(=O)COC(=O)C2CC3C=CC2C3)oc(-c2ccccc2)c1-c1ccccc1 (centres undefined)	BAZ2B inh inconclusive, G9a block 7.1µM
C=CCn1c(CNS(=O)(=O)c2ccc(Cl)cc2)n[nH]c1=S	G9a block 31.6µM, JMJD2A Tudor inh 28.2µM (no result: L3MBTL1 inh)
Cc1[nH]c2ccccc2c1C(Nc1nccs1)c1ccncc1 (centres undefined)	BAZ2B inh inconclusive
Cc1oc2c(c1C(=O)Nc1ccccc1Br)C1=NCCN1C=N2	none (no result: L3MBTL1 inh)
CCOc1ccc(OCC)c(NC(=O)Cn2ncc3c4ccccc4n(Cc4ccccc4)c3c2=O)c1	none (no result: L3MBTL1 inh)
O=C(CCc1ccccc1)N1CCN(S(=O)(=O)c2cccs2)CC1	none (no result: L3MBTL1 inh)
CC(C)CN(C(=O)CN(C)C(=O)c1ccco1)c1c(N)n(CC(C)C)c(=O)[nH]c1=O	G9a block 50µM
CCc1c(C)c(C#N)c2[nH]c3ccccc3n2c1=S	BAZ2B inh 35µM, HP1b binding inh 20µM, JMJD2A Tudor inh 5.6µM (no result: G9a block)
N=C1/C(=C\c2coc3ccc(O)cc3c2=O)C(=O)N=C2SC=CN12	BAZ2B inh inconclusive, L3MBTL1 inh inconclusive (no result: G9a block)
O=C(CSc1ncc2c(n1)-c1cc(Cl)ccc1N(Cc1ccccc1F)S2(=O)=O)Nc1cccc(C(F)(F)F)c1	none (no result: L3MBTL1 inh)
CC(=O)Nc1ccc(-c2nnc(SCC(=O)c3ccc4c(c3)Cc3ccccc3-4)n2C)cc1	G9a block 22µM, JMJD2A Tudor inh 35µM
S=C(CN1CCCC1=S)N1CCOCC1	none (no result: BAZ2B inh, G9a block, L3MBTL1 inh)
O=c1cc(CCl)nc2sc3ccccc3n12	BAZ2B inh 50µM, G9a block inconclusive, L3MBTL1 inh inconclusive, JMJD2A Tudor inh 50µM
CCCOc1ccccc1OCC(=O)Nc1cc(Cl)ccc1-n1cncn1	G9a block 45µM
CC/C(=C\C(=O)c1cccnc1)Nc1ccc(C)c(C)c1	G9a block 39.8µM, HP1b binding inh inconclusive, JMJD2A Tudor inh 50.1µM
O=C(CNC(=O)C1CCCCC1)OCC(=O)c1cccc(Cl)c1	none (no result: BAZ2B inh, G9a block)
CCCCN(CCCC)CCNC(=O)Cn1nc(CC)n2c(cc3sc(C)cc32)c1=O	none (no result: L3MBTL1 inh)
CCc1nc2ccc(C(=O)N3CCN(c4cccc(OC)c4)CC3)cc2nc1CC	none (no result: L3MBTL1 inh)
O=C(Nc1ccc(N2CCCC2)cc1)C(Cl)c1ccccc1 (centres undefined)	BAZ2B inh 50µM, G9a block 10µM, HP1b binding inh 45µM, JMJD2A Tudor inh 28µM
O=C(CN1C(=O)c2ccccc2C1=O)OCC(=O)c1ccccc1	none
CCN(CC)c1ccc(C(=O)N/N=C(\C)c2cccnc2)cc1	none
NC(=O)CC(NC(=O)Cc1ccc(Br)cc1)c1ccc(NCCN2CCCCC2)c([N+](=O)[O-])c1 (centres undefined)	BAZ2B inh 50µM (no result: G9a block)
COc1ccc(OC)c(C(=O)NC(CC(N)=O)c2ccc(N3CCC(Cc4ccccc4)CC3)c([N+](=O)[O-])c2)c1 (centres undefined)	BAZ2B inh 45µM, JMJD2A Tudor inh inconclusive (no result: G9a block)
Cc1sc(-n2c(C)cc(/C=C3\SC(=S)NC3=O)c2C)c(C#N)c1C	G9a block inconclusive, HP1b binding inh inconclusive, JMJD2A Tudor inh 40µM
